High-throughput results from PubChem.
ABHD5-PLIN5 inh: blocks binding of human ABHD5 to perilipin-5; Split G. princeps luciferase complementation, luminescence, 4 h; inhibition, % at 4 µM; hit rate 0.78% among 360,000; AID 602281;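 active = inhibition above the mean inhibition across every tested compound plus 3 SD, cut at about 22% in these data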
rCAG binder: binds r(CAG) RNA repeats; r(CAG) RNA repeat, TO-PRO-1 dye displacement fluorescence; inhibition, % at 3 µM; hit rate 1.3% among 370,000;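 active = inhibition above the plate cutoff, the mean of all test compounds on that plate plus 3 SD, cut at about 35% in these data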;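 note: higher means more dye released from RNA so lower well fluorescence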
Rtt109 Vps75: blocks Candida albicans Rtt109/Vps75 acetyltransferase activity; Q5AAJ8; purified Rtt109/Vps75, ThioGlo CoA-SH fluorescence, 4 h; inhibition, % at 34.9 µM; hit rate 0.16% among 330,000; AID 540336;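 active = inhibition of at least 50% in every replicate; inconclusive = best replicate reaches 50% inhibition but some replicates fall short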
LANA-H2B inh: blocks KSHV LANA binding to histone H2A/H2B; AID 2629; hit rate 0.6% among 320,000; cell-free LANA-H2A/H2B peptide, fluorescence polarization; inhibition, % (concentration not given with the values); in the data active = inhibition mostly above about 10%, no sharp cut-off; inactive = mostly below about 6.7%
PRMT1 inh: inhibitors of human PRMT1; AID 652257; Q99873; inhibition, % at 2.79 µM; recombinant PRMT1, activity-based probe fluorescence polarization; hit rate 1.3% among 370,000;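 active = inhibition above about 21% made by adding two undisclosed values, limit read from the data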
ALR inh: human ALR oxidase inhibition via reduced H2O2 | P55789 | purified ALR, DTT oxidation, H2O2 HRP-luminol luminescence | inhibition, % (test concentration not listed) | hit rate 3.8% among 290,000;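 active = mean replicate inhibition above about 79%, with every replicate also reaching it, limit read from the data; inconclusive = only one of the two criteria met; inactive = mean below limit and not every replicate reaching it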
ABHD5-PLIN5 conf: ABHD5-PLIN5 interaction inhibition, confirmed; shares compounds with ABHD5-PLIN5 inh; biochemical ABHD5-PLIN5 interaction, luminescence; inhibition, % at 4 µM; hit rate 67% among 2,200; in the data active = inhibition above about 23%
HNF4 counter: active in HNF4 split-luciferase counter-screen for ABHD5-PLIN5 inhibitors; HNF4 dimerization, luminescence, biochemical; inhibition, % at 4 µM; shares compounds with ABHD5-PLIN5 inh; hit rate 77% among 2,200;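 active = mean inhibition across replicate wells exceeding the computed hit threshold, cut at about 13% in these data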;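 note: light from luciferase halves that rejoin when HNF4 fusion proteins dimerize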
A number is an active result; n = inactive; u = inconclusive; x = no result given. Most compounds without a hit are left out; they make up all but 5.9% or so of the library.

SMILES	ABHD5-PLIN5 inh	rCAG binder	Rtt109 Vps75	LANA-H2B inh	PRMT1 inh	ALR inh	ABHD5-PLIN5 conf	HNF4 counter
CCOC(=O)c1c(-c2ccc(C)o2)csc1NC(=O)CN(C)CC(=O)Nc1ccc(C)cc1	26	n	n	n	22	n	n	53
COc1nc(NC(C)C)nc(N(C#N)CN2C(=O)c3ccccc3S2(=O)=O)n1	26	n	x	n	n	n	29	26
O=C1N2Cc3ccccc3C2CS(=O)(=O)N1CCc1ccccc1 (stereo not drawn)	x	n	x	x	n	x	x	x
CC(C)=CCc1c(O)ccc2c1OC(c1ccc(O)c(O)c1)CC2=O (stereo not drawn)	n	n	n	n	n	u	x	x
CCOc1cc(/C=C2\COc3ccccc3C2=O)cc(Br)c1OCC(=O)N(C)C	77.2	n	n	n	n	x	86.2	93.9
CCCCN1C(=O)C(CC(=O)NCC2CCCCC2)CC(C(=O)N2CCCCCC2)=C1C (stereo not drawn)	n	n	x	x	n	x	x	x
COc1ccc(CNC(=O)C[C@H]2C[C@H](C(=O)N3CCOCC3)[C@@]3(CCC4CCCC4)c4[nH]c5cc(-c6ccco6)ccc5c4CCN3C2=O)cc1OC	29	n	n	x	n	x	n	13
O=C1CSC(=S)N1N=Cc1cccc(OCc2ccccc2)c1	n	n	x	x	n	x	x	x
O=C(CSc1c2c(nc3cc(Cl)ccc13)CCCC2)NCCN1CCOCC1	n	n	n	n	n	n	x	x
O=P(CCCCCCCCCP(=O)(c1ccccc1)c1ccccc1)(c1ccccc1)c1ccccc1	23	n	n	n	n	n	n	n
CCn1c(SCC(=O)N/N=C/c2cccs2)nc2ccccc21	n	n	x	n	n	n	x	x
O=C(O)/C=C/C(=O)c1ccc(O)cc1	86	n	u	n	n	x	96	104
O=C(Nc1ccc[n+](CC(=O)c2cccc3ccccc23)c1)c1ccccc1	24	n	n	n	n	n	n	n
CCCc1cc(=O)[nH]c(NCc2ccc(Cl)cc2)n1	n	n	n	n	n	x	x	x
COC1CC(=O)C2OC(c3ccccc3)OCC2O1 (stereo not drawn)	n	n	x	x	n	x	x	x
N#Cc1ccc(/C=C/C(=O)c2ccccc2)cc1	82.6	n	n	n	n	u	100.2	105.3
CC(C)(C)Nc1nc(Cl)nc(N(C#N)CN2C(=O)c3ccccc3S2(=O)=O)n1	33	n	n	n	n	92	30	24
CC1=CNC(=O)CC(C)(C)C1	n	x	x	x	x	x	x	x
CCN(CC)c1ccc(C(=C2C=CC(=[N+](CC)CC)C=C2)c2ccc(N(CC)CC)cc2)cc1	64	n	n	x	n	x	58	58
Cc1ccc2nc(C(C)(C)C)c(Cc3ccsc3)n2c1	40	n	x	x	n	x	55	48
COc1cccc(-c2nc(CS(=O)(=O)CC(=O)NCCc3ccccc3)c(C)o2)c1	n	n	n	n	n	n	x	x
Nc1c(C(=O)N/N=C/c2cccnc2)oc2nc(-c3ccccc3)cc(-c3ccco3)c12	n	n	n	n	n	n	x	x
Cc1ccc(-c2csc(NC(=O)c3ccc(-c4ccccc4)cc3)n2)o1	55.2	x	n	n	x	n	25.2	26.7
C/C(=N\NC(=O)c1ccc(F)cc1)c1ccc(N2CCOCC2)cc1	n	n	n	n	n	n	x	x
O=S1(=O)c2ccc(N3CCSCC3)cc2Oc2ccccc2CN1Cc1cn(Cc2cccc(F)c2)nn1	x	n	x	x	n	x	x	x
CCN(CC)CCCNC(=O)CSc1c2c(nc3cc(Cl)ccc13)CCCC2	29	n	n	n	n	n	39	28
O=C(O)c1ccc(/C=C2\COc3ccccc3C2=O)cc1	32.1	n	n	n	n	n	84.0	78.3
CN(C(=O)[C@H]1O[C@@H](n2cnc3c(=O)[nH]c(N)nc32)[C@H](O)[C@@H]1O)C1CCCCC1	x	n	x	x	n	x	x	x
O=C(Nc1ccc2c(c1)OCCO2)c1cc(F)c(F)cc1Cl	24.0	n	n	n	n	n	n	n
N#C/C(=C/c1ccc(N2CCCCC2)o1)C(=O)Nc1ccc2ccccc2c1	26	n	x	x	n	x	37	31
